{
  "source": "PubChem BioAssay (Tox21)",
  "experiment": "p53 small molecule agonists, cell-based qHTS assay with rat liver microsomes: qHTS cell viability counter screen (AID 1963580); also: nearly all actives have a fitted effect of over 45% in size",
  "settings": "p53RE-bla HCT-116 + rat microsomes, ATP viability, 16 h; series mostly up to 66 µM",
  "in_short": "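Viability is assessed in parallel with the p53 reporter read: HCT-116 p53RE-bla cells receive compounds plus rat microsomes and NADPH (0.5 mg/mL final apiece), incubate 16 h at 37 C, and then CellTiter-Glo luminescence is recorded.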",
  "note": "Results filed as inconclusive are left out. A call without a number means that no potency is given here. Some compounds were tested as several samples or in several runs, with calls that do not always agree. The source made the active and inactive calls. Calls follow the shape of the full dose curve. Potency is read from the fitted curve at half-maximal effect.",
  "data": [
    {"smiles": "O=C1CCCc2ccccc21", "values": [
      {"measurement": "Potency", "value": "inactive"}
    ]},
    {"smiles": "C[C@@H]1CCC[C@H](C)N1", "values": [
      {"measurement": "Potency", "value": "inactive"}
    ]},
    {"smiles": "CCN(CC)C(=O)C1CN2CCc3cc(OC)c(OC)cc3C2CC1OC(C)=O", "note": "(centres undefined)", "values": [
      {"measurement": "Potency", "value": "inactive"}
    ]},
    {"smiles": "Nc1c(NC/C=C\\COc2cc(CN3CCCCC3)ccn2)c(=O)c1=O", "values": [
      {"measurement": "activity change, negative = cytotoxicity", "value": "1.94% [at 13.5 µM] (inactive)"}
    ]},
    {"smiles": "OCCC(F)(F)C(F)(F)C(F)(F)C(F)(F)C(F)(F)C(F)(F)F", "values": [
      {"measurement": "Potency", "value": "inactive"}
    ]},
    {"smiles": "CC(C)=CCC[C@H](C)CC=O", "values": [
      {"measurement": "Potency", "value": "inactive"}
    ]},
    {"smiles": "CC(C)OC=O", "values": [
      {"measurement": "Potency", "value": "inactive"}
    ]},
    {"smiles": "CN1C(=O)CC(C)(c2ccccc2)C1=O", "note": "(centres undefined)", "values": [
      {"measurement": "Potency", "value": "inactive"}
    ]},
    {"smiles": "CC(C)(C)NCCO", "values": [
      {"measurement": "Potency", "value": "inactive"}
    ]},
    {"smiles": "CC/C=C\\CCOC(=O)CC", "values": [
      {"measurement": "Potency", "value": "inactive"}
    ]},
    {"smiles": "CC1CCCC(=O)C1=O", "note": "(centres undefined)", "values": [
      {"measurement": "Potency", "value": "inactive"}
    ]},
    {"smiles": "Nc1ccc([N+](=O)[O-])c(C(F)(F)F)c1", "values": [
      {"measurement": "Potency", "value": "inactive"}
    ]},
    {"smiles": "COc1nc(C)nc(NC(=O)NS(=O)(=O)c2ccccc2OCCCl)n1", "values": [
      {"measurement": "Potency", "value": "inactive"}
    ]},
    {"smiles": "CN(C)CCCNCCC#N", "values": [
      {"measurement": "Potency", "value": "inactive"}
    ]},
    {"smiles": "c1ccc(CNCc2ccccc2)cc1", "values": [
      {"measurement": "Potency", "value": "inactive"}
    ]},
    {"smiles": "BrC1CCC(Br)C(Br)CCC(Br)C(Br)CCC1Br", "note": "(centres undefined)", "values": [
      {"measurement": "Potency", "value": "inactive"}
    ]},
    {"smiles": "FC(F)(F)c1ccccc1-n1ccnc1", "values": [
      {"measurement": "Potency", "value": "inactive"}
    ]},
    {"smiles": "CCOC(=O)n1ccn(C)c1=S", "values": [
      {"measurement": "Potency", "value": "inactive"}
    ]},
    {"smiles": "O=c1cc(CO)occ1O", "values": [
      {"measurement": "Potency", "value": "inactive"}
    ]},
    {"smiles": "C=CC(=O)OCCCCCCCC", "values": [
      {"measurement": "Potency", "value": "inactive"}
    ]},
    {"smiles": "CCCC(C)CO", "note": "(centres undefined)", "values": [
      {"measurement": "Potency", "value": "inactive"}
    ]},
    {"smiles": "CC(CN1c2ccccc2Sc2ccccc21)N(C)C", "note": "(centres undefined)", "values": [
      {"measurement": "Potency", "value": "inactive"}
    ]},
    {"smiles": "CCO[Si](CCCN=C=O)(OCC)OCC", "values": [
      {"measurement": "Potency", "value": "inactive"}
    ]},
    {"smiles": "Cc1cn([C@H]2C[C@H](F)[C@@H](CO)O2)c(=O)[nH]c1=O", "values": [
      {"measurement": "Potency", "value": "inactive"}
    ]},
    {"smiles": "CC(C)NC(=O)c1ccccc1N", "values": [
      {"measurement": "Potency", "value": "inactive"}
    ]},
    {"smiles": "CC(=O)Oc1ccccc1C(=O)Nc1ncc([N+](=O)[O-])s1", "values": [
      {"measurement": "Potency", "value": "41.6 µM (active) and inactive"}
    ]},
    {"smiles": "CCCO[Si](OCCC)(OCCC)OCCC", "values": [
      {"measurement": "Potency", "value": "inactive"}
    ]},
    {"smiles": "Cc1c(O)cccc1C(=O)N[C@@H](CSc1ccccc1)[C@H](O)CN1C[C@H]2CCCC[C@H]2C[C@H]1C(=O)NC(C)(C)C", "values": [
      {"measurement": "Potency", "value": "inactive"}
    ]},
    {"smiles": "CC1COc2ccccc2N1", "note": "(centres undefined)", "values": [
      {"measurement": "Potency", "value": "inactive"}
    ]},
    {"smiles": "CC(=O)CC(C)=O", "values": [
      {"measurement": "Potency", "value": "inactive"}
    ]},
    {"smiles": "CC(C)(O)C(=O)c1ccc(OCCO)cc1", "values": [
      {"measurement": "Potency", "value": "inactive"}
    ]},
    {"smiles": "CC/C=C\\CCO", "values": [
      {"measurement": "Potency", "value": "inactive"}
    ]},
    {"smiles": "COC(=O)/C=C(/C)N", "values": [
      {"measurement": "Potency", "value": "inactive"}
    ]},
    {"smiles": "CC(C)C(=O)Nc1cccc(C2CN3CCSC3=N2)c1", "note": "(centres undefined)", "values": [
      {"measurement": "Potency", "value": "inactive"}
    ]},
    {"smiles": "CC(=O)c1ccc2c(c1)CCCC2", "values": [
      {"measurement": "Potency", "value": "inactive"}
    ]},
    {"smiles": "Cc1cccc(N(C)C)c1", "values": [
      {"measurement": "Potency", "value": "inactive"}
    ]},
    {"smiles": "C[C@H]1C[C@@H](O)CC(C)(C)C1", "values": [
      {"measurement": "Potency", "value": "inactive"}
    ]},
    {"smiles": "O=C[C@H](O)[C@@H](O)[C@H](O)[C@H](O)CO", "values": [
      {"measurement": "Potency", "value": "inactive"}
    ]},
    {"smiles": "O=Cc1cc2ccccc2o1", "values": [
      {"measurement": "Potency", "value": "inactive"}
    ]},
    {"smiles": "O=c1n(CCO)c(=O)n(CCO)c(=O)n1CCO", "values": [
      {"measurement": "Potency", "value": "inactive"}
    ]},
    {"smiles": "C[n+]1ccn(Cc2ccccc2)c1", "values": [
      {"measurement": "Potency", "value": "inactive"}
    ]},
    {"smiles": "Cc1ccccc1OCC(O)CO", "note": "(centres undefined)", "values": [
      {"measurement": "Potency", "value": "inactive"}
    ]},
    {"smiles": "Cc1cc(N)n(-c2ccccc2)n1", "values": [
      {"measurement": "Potency", "value": "inactive"}
    ]},
    {"smiles": "C=CC(O)CCCCC", "note": "(centres undefined)", "values": [
      {"measurement": "Potency", "value": "inactive"}
    ]},
    {"smiles": "COC(=O)N[C@H](C(=O)N[C@@H](Cc1ccccc1)[C@@H](O)CN(Cc1ccc(-c2ccccn2)cc1)NC(=O)[C@@H](NC(=O)OC)C(C)(C)C)C(C)(C)C", "values": [
      {"measurement": "Potency", "value": "inactive"}
    ]},
    {"smiles": "NC(=O)c1ccc([N+](=O)[O-])cc1Cl", "values": [
      {"measurement": "Potency", "value": "inactive"}
    ]},
    {"smiles": "O=[N+]([O-])c1ccccc1Nc1ccccc1", "values": [
      {"measurement": "Potency", "value": "inactive"}
    ]},
    {"smiles": "N=c1nc(N2CCCCC2)cc(N)n1O", "values": [
      {"measurement": "Potency", "value": "inactive"}
    ]},
    {"smiles": "C=C(C)C(=O)OC(C)C", "values": [
      {"measurement": "Potency", "value": "inactive"}
    ]},
    {"smiles": "CC1(C)CO[C@@H](CC(=O)O)CN1", "values": [
      {"measurement": "Potency", "value": "inactive"}
    ]},
    {"smiles": "Cc1ccc(C(C)(C)O)cc1", "values": [
      {"measurement": "Potency", "value": "inactive"}
    ]},
    {"smiles": "c1ccc(CCc2ccccc2)cc1", "values": [
      {"measurement": "Potency", "value": "inactive"}
    ]},
    {"smiles": "CC(C)CC(O)Cc1ccccc1", "note": "(centres undefined)", "values": [
      {"measurement": "Potency", "value": "inactive"}
    ]},
    {"smiles": "CCOCCC(=O)OCC", "values": [
      {"measurement": "Potency", "value": "inactive"}
    ]},
    {"smiles": "COc1cc(C=O)ccc1OC(=O)C(C)C", "values": [
      {"measurement": "Potency", "value": "inactive"}
    ]},
    {"smiles": "CCCCCCCCCCC", "values": [
      {"measurement": "Potency", "value": "inactive"}
    ]},
    {"smiles": "CCN(C=O)CC", "values": [
      {"measurement": "Potency", "value": "inactive"}
    ]},
    {"smiles": "OC1(c2ccc(Cl)cc2)CCNCC1", "values": [
      {"measurement": "Potency", "value": "inactive"}
    ]},
    {"smiles": "C[C@@H](O)[C@H]1C(=O)N2C(C(=O)O)=C(SCCN=CN)C[C@H]12", "values": [
      {"measurement": "Potency", "value": "inactive"}
    ]},
    {"smiles": "Clc1nc2ccccc2s1", "values": [
      {"measurement": "Potency", "value": "inactive"}
    ]},
    {"smiles": "COC(=O)c1sccc1S(N)(=O)=O", "values": [
      {"measurement": "Potency", "value": "inactive"}
    ]},
    {"smiles": "C/C=C/C(=O)CCCC", "values": [
      {"measurement": "Potency", "value": "inactive"}
    ]},
    {"smiles": "O=C(CCNNC(=O)c1ccncc1)NCc1ccccc1", "values": [
      {"measurement": "Potency", "value": "inactive"}
    ]},
    {"smiles": "C=CC(=O)O[C@H]1C[C@@H]2CC[C@@]1(C)C2(C)C", "values": [
      {"measurement": "Potency", "value": "inactive"}
    ]},
    {"smiles": "O=Cc1ccc([N+](=O)[O-])cc1", "values": [
      {"measurement": "Potency", "value": "inactive"}
    ]},
    {"smiles": "O=S(=O)(O)c1ccccc1O", "values": [
      {"measurement": "Potency", "value": "inactive"}
    ]},
    {"smiles": "CN(C)CCCNCCCN(C)C", "values": [
      {"measurement": "Potency", "value": "inactive"}
    ]},
    {"smiles": "O=C1c2ccccc2C(=O)C1c1ccc2cc(S(=O)(=O)O)cc(S(=O)(=O)O)c2n1", "values": [
      {"measurement": "Potency", "value": "inactive"}
    ]},
    {"smiles": "O=C(Nc1ccc(Cl)cc1)Nc1ccc(Cl)c(Cl)c1", "values": [
      {"measurement": "Potency", "value": "inactive"}
    ]}
  ]
}
